Six1-Eya2 inh: qHTS Assay for Inhibitors of the Six1/Eya2 Interaction | Homeobox protein SIX1 (Homo sapiens) + Protein phosphatase EYA2 (Homo sapiens), … | AlphaScreen GST-Six1/His-Eya2 binding, biochemical; hits give low values | activity change, % (test concentration not listed) | hit rate 0.56% among 360,000 | AID 651725, 2012; in the data active means activity change below about -65%; inconclusive means mostly about -30% to -63%; further: on the % scale 0 is the no-effect control and ±100 the full control effect
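GST-Six1 + His-Eya2 (5X stock: 250/500 nM); Tris pH 8.0, 300 mM NaCl, 0.05% BSA, 0.02% Tween 20; GSH donor/Ni acceptor beads; 1 h 37 °C dark; AlphaScreen readout.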
HP1b chromo inh: HTS for Inhibitors of HP1-beta Chromodomain Interactions with Methylated Histone Tails; Chromobox protein homolog 1 (Homo sapiens), P83916; AlphaScreen HP1-beta / biotin-H3K9me3 peptide binding; Potency, µM (top dose mostly 114 µM), without a hit: at the top dose activity change, negative = inhibition, actives largely listed as inhibitors; hit rate 0.56% among 390,000; AID 540317, 2011; further: potency means the concentration at half of the fitted maximal effect; nearly all actives have a fitted effect of over 70% in size
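Compound inhibition of the preformed complex between 50 nM HP1-beta and 50 nM biotinylated H3K9me3 peptide was read by AlphaScreen. Buffer was PBS pH 7.4 with 0.01% Tween-20. Incubations ran 30 min at room temperature, with 10 ug/mL donor/acceptor beads.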
JMJD2A Tudor: qHTS Assay for Inhibitors of JMJD2A-Tudor Domain. AlphaScreen JMJD2A-Tudor / H3K4me3 peptide binding. Potency, µM (highest dose often 114 µM), inactives show at the top dose activity change, negative = inhibition, most hits filed as inhibitors. AID 504339, 2011. hit rate 4.4% among 390,000; further: potency means the concentration at half of the fitted maximal effect; on the % scale 0 is the no-effect control and ±100 the full control effect; nearly all actives have a fitted effect of over 50% in size
G9a inh: qHTS Assay for Inhibitors of Histone Lysine Methyltransferase G9a | G9a H3K9 monomethylation, AlphaScreen, 2 h | Potency, µM (doses to about 102 µM), without a hit: at the highest dose activity, negative = inhibition, most hits filed as inhibitors | hit rate 8.8% among 350,000 | AID 504332, 2011; further: potency means the concentration at half of the fitted maximal effect; on the % scale 0 is the no-effect control and ±100 the full control effect; nearly all actives have a fitted effect of over 75% in size
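AlphaScreen detection with an anti-monomethyl H3K9 antibody quantified product after a 2 h room-temperature reaction containing 500 nM biotinylated H3K9 peptide, 20 µM SAM and 20 nM enzyme, which had been preincubated 15 min with compound.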
CtBP-E1A inh: qHTS Assay for Inhibitors of the CtBP/E1A Interaction | AID 651724, 2012 | hit rate 0.49% among 340,000 | AlphaScreen GST-E1A/His-CtBP binding, 1536-well; hits give low values | activity change, % (no concentration beside the values); in the data active means activity change below about -65%; inconclusive means mostly about -30% to -63%; further: on the % scale 0 is the no-effect control and ±100 the full control effect
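AlphaScreen with 125 nM GST-E1A and 125 nM His-CtBP (5X stocks) in Tris pH 8.0, 300 mM NaCl, BSA, Tween 20, TCEP. Compounds preincubated 2 h at 37 deg C, then glutathione donor/nickel acceptor beads added for 1 h at 37 deg C in dark.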
BAZ2B inh: qHTS Assay for Inhibitors of BAZ2B | Bromodomain adjacent to zinc finger domain protein 2B (Homo sapiens), Q9UIF8 | AlphaScreen BAZ2B-H3K14Ac peptide displacement | Potency, µM (series often up to 114 µM), for inactives: at the top dose activity change, negative = inhibition, usual class: inhibitors | hit rate 4.4% among 360,000 | AID 504333, 2011; further: potency means the concentration at half of the fitted maximal effect; on the % scale 0 is the no-effect control and ±100 the full control effect; nearly all actives have a fitted effect of over 60% in size
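Inhibition is scored as reduced AlphaScreen emission. The BAZ2B/b-H3(5-23)K14Ac complex (50 nM each) in PBS pH 7.4, 0.01% Tween-20 meets compound (up to 110 uM) for 30 min at RT before bead addition.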
Numbers without * were called inactive; u = inconclusive; x = no result given; ! = a repeat was not active; [ ] = another dose, or the depositor's remark. Shown are actives, neighbours in structure and some others; about 10% of the full set was active somewhere. Unless noted, the call rests on the fitted dose curve; in most records, active means well fitted inhibition curve with a large enough effect; inconclusive means small, poorly fitted or top-dose-only effect; inactive means no such curve, though single readings can be large or run the other way.

SMILES	Six1-Eya2 inh	HP1b chromo inh	JMJD2A Tudor	G9a inh	CtBP-E1A inh	BAZ2B inh
COc1cc(/C=C/C(=O)c2c(O)n(CCc3ccccc3)c(=O)[nH]c2=O)ccc1O	-17	16%	-9%	45µM*	-6	11%
O=C1NC(=O)N(c2ccc(Cl)cc2)C(=O)/C1=C/c1coc2ccc(O)cc2c1=O	-11	-1%	100µM*	16µM*	-4	-30%
COc1ccc(NC(=O)CCCn2c(=O)oc3ccccc32)cc1Cl	-10	47%	-5%	-9%[59 µM]	-10	-21%
Cc1cc(-n2c(/C=C/c3cccs3)nc3ccccc3c2=O)ccc1Br	x	8%	u	-31%[59 µM]	x	u
CCCC(C)(COC(N)=O)COC(=O)NC1CC1 (centres undefined)	x	x	x	-42%[12.7 µM]	x	x
CSCC[C@H](NC(=O)[C@H](Cc1ccccc1)NC(=O)CNC(=O)CNC(=O)[C@@H](N)Cc1ccc(O)cc1)C(=O)O	x	x	x	45%[59 µM]	x	x
NC(=O)C1=CN(C2OC(COP(=O)(O)OP(=O)(O)OC[C@H]3O[C@@H](n4cnc5c(N)ncnc54)[C@H](OP(=O)(O)O)[C@@H]3O)C(O)C2O)C=CC1 (some centres undefined)	x	x	x	11µM*	x	x
CC/C(=N\Nc1ccccc1)c1c(O)n(C)c(=O)n(C)c1=O	10	24%	-18%	22µM*	-7	-30%
Cc1cc(C)nc(N/N=C/C2=C(O)CC(c3ccccc3)CC2=O)n1 (centres undefined)	x	x	x	-13%	x	22µM*
Cn1ccnc1P(=S)(c1nccn1C)N1CCOCC1	3	u	35µM*	u	4	u
CC1(C)C(O)CC(O)[C@]2(C)C1CC(=O)[C@]1(C)C2CC[C@@]2(C)C(c3ccoc3)OC(=O)C3OC321 (some centres undefined)	x	x	x	0%[2.33 µM]	x	x
COc1ccc2c(c1)[nH]c1c(C)nccc12	3	60%	-21%	13µM*!	-4	u
COc1cccc(-n2c(O)c(C=NCCN3CCOCC3)c(=O)[nH]c2=O)c1	-1	63%	-11%	45µM*	3	8%
Cc1ccccc1N1C(=O)NC(=O)/C(=C\c2ccc3c(c2)CCCN3Cc2ccccc2)C1=O	-6	u	50µM*	10µM*	4	35µM*
CCOc1cc2c(cc1OCC)-n1cccc1C(c1ccc(OC)c(OC)c1)NC2 (centres undefined)	-27	2%	u	-47%	10	u
Cc1cc(C)c(C(=O)CN2CCOCC2)c(C)c1	7	64%	u	3.2µM*	6	-7%
O=C(O)Cn1cc(/C=C2\C(=O)NC(=O)N(c3ccc(Cl)cc3)C2=O)c2ccccc21	-2	29%	-20%	u	x	u
C/C=C(/C)C(=O)O[C@H]1C(C)=C2C([C@@H]1OC(=O)CCCCCCC)[C@@](C)(OC(C)=O)C[C@@H](OC(=O)CCC)[C@@]1(O)[C@H]2OC(=O)[C@@]1(C)O (some centres undefined)	x	x	x	43%[12.7 µM]	x	x
CCn1c(O)c(C=NCc2ccccc2)c(=O)[nH]c1=S	16	6%	-21%	u	-2	-19%
O=C(N/N=C/c1c(O)n(CCc2ccccc2)c(=O)[nH]c1=O)c1ccccc1O	u	33%	u	71µM*	x	-38%
Cc1nn(Cc2ccccc2)c(C)c1C=C1C(=O)NC(=S)NC1=O	6	-26%	89µM*	8.9µM*	11	-7%
CC1(O)CCC2C3CCC4=CC(=O)CCC4=C3C=CC21C (centres undefined)	0	17%[57 µM]	-12%	x	1	x
O=C1C=C2C=CC3C[C@@]2(O1)C1CCCCN31 (some centres undefined)	x	x	x	-38%[2.33 µM]	x	x
C/C(=N\Nc1ccccc1)c1c(O)n(Cc2ccccc2)c(=O)[nH]c1=O	-6	29%	u	10µM*	3	-11%
Cc1[nH]ccc2c1[nH]c1cc(=O)ccc12	-20	6%	-9%	50µM*	-12	-12%
Oc1cccc2cccnc12	x	-2%	u	17%[59 µM]	x	10µM*
